PubChem BioAssay
Calls of active or inactive are those of the source.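 How the source made its calls, unless noted: active means fluorescence slope after compound addition differing from the mean of all screened samples at 99.7% confidence, in either direction; inactive means the rest.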

Columns and labels:
[1] = inhibitors of TNFa-induced NFkB p65 translocation, primary screen, imaging, HUVEC, MLSMR starter and 10KST1 sets (AID 438;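 active means inhibition above 20% together with a positive visual image hit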;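 further: compound added about 3h40 before a 20 min TNFalpha stimulation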;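 on inhibition: signal is the nuclear over cytoplasmic p65 intensity ratio per well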); details: HUVEC TNFa-induced p65 nuclear translocation; cell count: measured here: nuclei count (cytotoxicity indicator), at 2.08 µM; inhibition: at 2 µM, stronger effect = higher value, 0% TNFa-plus-vehicle, 100% no-TNFa wells
[2] = inhibitors of mutant huntingtin aggregation, primary screen, imaging, exon1htt(103Q)mCFP cells, high-content imaging (AID 483;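 active means visual image review flags a hit and inhibition of aggregation exceeds 20%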;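 further: compound exposure lasted 3 days before fixation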;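 on nuclei count: percent of the per-plate median nuclei count of sample wells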); details: exon1htt(103Q)mCFP cell line, aggregate imaging, at 2 µM; inhibition of aggregation: stronger effect = higher value; nuclei count: measured here: cell count, toxicity
[3] = inhibitors of E-selectin induction by TNFa, primary screen, imaging, HUVEC, immunofluorescence, MLSMR starter and 10KST1 sets (AID 487;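 active means visually confirmed hit in the image check and inhibition above 20%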;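 on inhibition: signal is fraction of cell area covered by stained E-selectin grains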;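 on nuclei count: 100% = median nuclei count of all wells on the same plate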); details: HUVEC TNFalpha-induced E-selectin immunofluorescence imaging, at 2 µM; inhibition: stronger effect = higher value; nuclei count: measured here: cell number, toxicity
[4] = target: Voltage-gated potassium channel subunit beta-2 (Rattus norvegicus) (UniProt P62483); assay: KvBeta enzyme negative modulators, primary screen, biochemical, NADPH fluorescence (AID 622;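 active means fluorescence slope higher than the sample average by over 3 SD, cut at about -0.22 in these data, passing the limit was not always enough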;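 further: slope of raw intensity against log time taken from 70 to 1610 s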); details: recombinant KvBeta, 4-cyanobenzaldehyde reduction, at 10 µM, stronger effect = higher value
[5] = target: Voltage-gated potassium channel subunit beta-2 (Rattus norvegicus) (UniProt P62483); assay: KvBeta positive modulators, primary screen, biochemical, NADPH fluorescence (AID 623;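 active means NADPH fluorescence slope more negative than the mean of all samples by about 3 SD, 99.7% confidence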;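 further: fluorescence intensity change per second fitted from 20 to 320 s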); details: Recombinant KvBeta, NADPH fluorescence decrease slope, 10 min; at 10 µM; stronger effect = lower value
[6] = target: Alpha-2C adrenergic receptor (Homo sapiens) (UniProt P18825); assay: modulators of alpha2C/GIRK thallium flux, primary screen, cell-based, HEK293 alpha2C/GIRK1/2 (AID 624); details: thallium flux BTC fluorescence, at 10 µM, actives lie on both sides;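 further: slope of fluorescence ratio to pre-addition baseline per second over 15 to 24 s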
[7] = inhibitors of Sendai virus-induced IRF3 signaling, primary screen, TLR/RLR signaling modifier project, cell-based, Sendai virus stimulus, luciferase, 10K MLSCN set (AID 602276;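 active means inhibition at or above 50% at 10 µM; inactive means inhibition below 50%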;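 further: firefly luciferase from ISG56 promoter only with Renilla not read in this screen; 0% = Sendai virus plus DMSO and 100% = medium plus DMSO without virus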); details: HEK293 RL24 IRF3 luciferase reporter, at 10 µM, stronger effect = higher value
[8] = inhibitors of poly I:C-induced TLR3 signaling, primary screen, cell-based, poly I:C stimulus, luciferase, 10K MLSCN set (AID 602277;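 active means inhibition of the reporter signal at or above 50%; inactive means inhibition below 50%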); details: HEK293-TLR3 RL24 IRF3 luciferase reporter, at 10 µM, stronger effect = higher value

Voltage-gated potassium channel subunit beta-2 (Rattus norvegicus), sequence (P62483 whole entry, looked up): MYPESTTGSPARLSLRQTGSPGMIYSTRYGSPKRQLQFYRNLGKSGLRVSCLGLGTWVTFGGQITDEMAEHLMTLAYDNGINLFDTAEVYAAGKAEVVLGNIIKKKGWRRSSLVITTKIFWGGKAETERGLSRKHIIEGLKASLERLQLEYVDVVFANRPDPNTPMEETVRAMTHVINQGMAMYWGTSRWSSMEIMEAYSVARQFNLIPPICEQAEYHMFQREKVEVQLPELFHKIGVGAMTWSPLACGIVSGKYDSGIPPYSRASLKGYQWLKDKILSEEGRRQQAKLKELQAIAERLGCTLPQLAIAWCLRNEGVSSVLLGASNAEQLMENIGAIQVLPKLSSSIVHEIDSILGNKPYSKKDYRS
Alpha-2C adrenergic receptor (Homo sapiens), sequence (P18825 whole entry, looked up): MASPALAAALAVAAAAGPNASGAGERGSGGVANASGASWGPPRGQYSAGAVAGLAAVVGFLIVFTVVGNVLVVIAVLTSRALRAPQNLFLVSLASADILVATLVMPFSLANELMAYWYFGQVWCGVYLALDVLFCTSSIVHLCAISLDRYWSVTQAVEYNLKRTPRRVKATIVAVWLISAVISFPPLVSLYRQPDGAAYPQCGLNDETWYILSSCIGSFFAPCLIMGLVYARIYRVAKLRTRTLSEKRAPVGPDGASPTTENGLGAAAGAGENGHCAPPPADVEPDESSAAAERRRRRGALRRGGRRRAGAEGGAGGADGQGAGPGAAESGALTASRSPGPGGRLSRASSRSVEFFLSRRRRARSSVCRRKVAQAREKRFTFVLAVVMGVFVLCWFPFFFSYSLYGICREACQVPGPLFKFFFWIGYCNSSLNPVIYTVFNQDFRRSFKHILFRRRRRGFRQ

| SMILES | cell count [1] | inhibition [1] | inhibition of aggregation [2] | nuclei count [2] [%] | inhibition [3] | nuclei count [3] [%] | fluorescence slope [4] | NADPH fluorescence slope [5] | slope [6] | inhibition [7] | inhibition [8] |
| --- | --- | --- | --- | --- | --- | --- | --- | --- | --- | --- | --- |
| O=C(CN1CCCN(S(=O)(=O)c2ccc(Br)cc2)CC1)Nc1ccc2c(c1)OCO2 | 587 | -4.1% (inactive) | -15.4% (inactive) | 107 | -24.8% (inactive) | 84.9 | -0.491 (inactive) | -3.2e-05 (inactive) | 0.00566 (inactive) | 10.3% (inactive) | 38.2% (inactive) |
| Cc1c(C(=O)NCc2cccnc2)oc2ccc(S(=O)(=O)N3CCCCC3)cc12 | 614 | -17% (inactive) | 37.3% (active) | 117 | -47.2% (inactive) | 107 | -0.448 (inactive) | -0.000103 (inactive) | 0.00545 (inactive) | 19.5% (inactive) | 21.4% (inactive) |
| CCn1c2ccccc2c2cc(N)ccc21 | 705 | -34.5% (inactive) | 17.8% (inactive) | 91.5 | -37.7% (inactive) | 107 | -0.458 (inactive) | 5.8e-06 (inactive) | 0.00355 (inactive) | 8.66% (inactive) | 15.3% (inactive) |
| CC1=C(C(=O)OC2CCCCC2)C(c2cccnc2)n2ncnc2N1 (stereo not drawn) | 271 | -9.3% (inactive) | 10.8% (inactive) | 77.6 | 21.9% (inactive) | 34.7 | -0.327 (inactive) | -6.6e-06 (inactive) | 0.00388 (inactive) | 7.24% (inactive) | 26.4% (inactive) |
| COc1ccc(C(c2nnnn2C2CCCC2)N2CCN(C3CCCC3)CC2)cc1OC (stereo not drawn) | 263 | 17.5% (inactive) | 8.8% (inactive) | 104 | 2% (inactive) | 88.5 | -0.512 (inactive) | -0.000149 (inactive) | 0.00468 (inactive) | 12.8% (inactive) | 18.8% (inactive) |
| COc1cc2c(cc1NC(=O)CN1CCN(S(=O)(=O)c3ccc(F)cc3)CC1)oc1ccccc12 | 583 | -2.4% (inactive) | -2.8% (inactive) | 95.8 | -33.6% (inactive) | 88.8 | -0.364 (inactive) | 1.3e-05 (inactive) | 0.0037 (inactive) | 2.2% (inactive) | 30.3% (inactive) |
| CC1(C)CC(=O)C2=C(C1)NC(=O)CC2c1ccc(N(CCC#N)CCC#N)cc1 (stereo not drawn) | 432 | 5.9% (inactive) | -2.1% (inactive) | 109 | 21.1% (inactive) | 116 | -0.376 (inactive) | 6.8e-05 (inactive) | 0.00771 (inactive) | 1.16% (inactive) | 17.9% (inactive) |
| COc1ccc2cc(CN(CCO)C(=O)c3ccccc3F)c(=O)[nH]c2c1 | 474 | 9.4% (inactive) | -16% (inactive) | 108 | -93% (inactive) | 110 | -0.496 (inactive) | 5.3e-06 (inactive) | 0.00191 (inactive) | -11.1% (inactive) | -5.69% (inactive) |
| COc1c(C(=O)Nc2c(C)n(C)n(-c3ccccc3)c2=O)ccc2ccccc12 | 239 | -1.7% (inactive) | 16.4% (inactive) | 63.2 | -68.7% (inactive) | 117 | -0.512 (inactive) | -3.9e-05 (inactive) | 0.00486 (inactive) | 6.79% (inactive) | 11.2% (inactive) |
| COc1ccc(S(=O)(=O)NCC(c2cccnc2)N2CCN(c3ccc(F)cc3)CC2)cc1C (stereo not drawn) | 234 | -19.1% (inactive) | -4.9% (inactive) | 56.8 | 19.6% (inactive) | 87.7 | -0.447 (inactive) | 1.7e-05 (inactive) | 0.00574 (inactive) | 13.6% (inactive) | 27.2% (inactive) |
| O=S(=O)(Nc1cccnc1)c1cc(Cl)ccc1Cl | 395 | 2.5% (inactive) | 6.1% (inactive) | 99.9 | 26.2% (inactive) | 115 | -0.286 (inactive) | 2e-06 (inactive) | 0.00524 (inactive) | 23.6% (inactive) | 7.22% (inactive) |
| Cc1ccc(N2C(=O)c3oc4ccccc4c(=O)c3C2c2cccc(O)c2)nc1 (stereo not drawn) | 752 | 6.1% (inactive) | -1.9% (inactive) | 64.5 | -6.3% (inactive) | 66.8 | -0.589 (inactive) | -3.8e-06 (inactive) | 0.00643 (inactive) | 11% (inactive) | 14.6% (inactive) |
| O=C(O)C1CCCCC1C(=O)NCCc1ccccc1 (stereo not drawn) | 350 | 4.6% (inactive) | 14.3% (inactive) | 99.3 | -165% (inactive) | 103 | -0.535 (inactive) | -5.8e-05 (inactive) | 0.00513 (inactive) | -15.8% (inactive) | -11.5% (inactive) |
| CCCN(Cc1cc2cc(C)ccc2[nH]c1=O)C(=O)c1cccc(OC)c1 | 594 | 8.2% (inactive) | -3.9% (inactive) | 101 | -74% (inactive) | 107 | -0.506 (inactive) | -5.1e-05 (inactive) | 0.00579 (inactive) | 10.4% (inactive) | 10.9% (inactive) |
| CCOc1ccccc1N(CC(=O)NC1CCCC1)C(=O)CCCC(=O)Nc1ccccn1 | 369 | 5.3% (inactive) | 24.9% (inactive) | 102 | -20% (inactive) | 122 | -0.63 (inactive) | -2.4e-05 (inactive) | 0.00589 (inactive) | 5.25% (inactive) | 19.7% (inactive) |
| COC(=O)COc1cccc(NC(=O)COc2ccccc2)c1 | 349 | -2.7% (inactive) | -0.4% (inactive) | 115 | -94.8% (inactive) | 104 | -0.336 (inactive) | 3.4e-07 (inactive) | 0.00642 (inactive) | 1.13% (inactive) | 20.7% (inactive) |
| COCCN1Cc2cccc(C(=O)Nc3cccnc3)c2C1=O | 649 | -26.5% (inactive) | -6.7% (inactive) | 100 | -39.6% (inactive) | 100 | -0.503 (inactive) | -0.000182 (inactive) | 0.00506 (inactive) | 6.71% (inactive) | 5.54% (inactive) |
| COC(=O)CN1C(=O)CC(C)(C)S(=O)c2ccccc21 (stereo not drawn) | 769 | -9.2% (inactive) | 13.9% (inactive) | 82.6 | -44% (inactive) | 98.5 | -0.574 (inactive) | -5.2e-05 (inactive) | 0.00765 (inactive) | 4.76% (inactive) | 22.2% (inactive) |
| CC1CCCCC1NC(=O)c1ccc(N2CCCC2=O)cc1 (stereo not drawn) | 536 | -21.7% (inactive) | -20.5% (inactive) | 142 | -20.8% (inactive) | 103 | -0.51 (inactive) | 3.4e-05 (inactive) | 0.00599 (inactive) | 5.47% (inactive) | -5.67% (inactive) |
| Cc1ccc2nc(NCCCN3CCOCC3)c(C=NCCCN3CCOCC3)c(=O)n2c1 | 619 | -9.6% (inactive) | -38.5% (inactive) | 10.5 | -49.1% (inactive) | 141 | -0.435 (inactive) | -5.9e-05 (inactive) | 0.00509 (inactive) | 14.7% (inactive) | 33.3% (inactive) |
| CC1CC(C)CN(c2ncnc3c2cnn3-c2ccc(Cl)cc2)C1 (stereo not drawn) | 584 | 3.4% (inactive) | 12.1% (inactive) | 79.5 | -52.4% (inactive) | 112 | -0.504 (inactive) | -2e-05 (inactive) | 0.00874 (inactive) | 37.3% (inactive) | 11.5% (inactive) |
| COc1ccc(S(=O)(=O)N2Cc3ccccc3CC2C(=O)Nc2ccc(O)cc2)cc1OC (stereo not drawn) | 772 | -2.9% (inactive) | -7.4% (inactive) | 119 | -42.8% (inactive) | 114 | -0.556 (inactive) | -6e-05 (inactive) | 0.0071 (inactive) | 8.15% (inactive) | 29.5% (inactive) |
| O=C(c1cc2cc(Cl)cc(Cl)c2oc1=O)N1CCOCC1 | 275 | 13.1% (inactive) | -12% (inactive) | 87.4 | -63.2% (inactive) | 110 | -0.48 (inactive) | -6.7e-05 (inactive) | 0.0058 (inactive) | 26.9% (inactive) | 30.3% (inactive) |
| CC1(C)CC(=O)N(CC(=O)NCc2ccccc2)c2ccccc2S1(=O)=O | 807 | -1.7% (inactive) | -7.8% (inactive) | 123 | -20% (inactive) | 120 | -0.602 (inactive) | 1.2e-05 (inactive) | 0.00666 (inactive) | 12.3% (inactive) | 20.7% (inactive) |
| CN(Cc1ccco1)C(=O)Cn1c(=O)oc2cc(S(=O)(=O)NCc3ccccc3)ccc21 | 924 | 2.8% (inactive) | 20.1% (inactive) | 104 | -17.8% (inactive) | 96.6 | -0.55 (inactive) | 2.5e-05 (inactive) | 0.00749 (inactive) | 13.5% (inactive) | 10.8% (inactive) |
| COc1ccc(CN(CC(=O)NCC2CCCO2)C(=O)CNS(=O)(=O)c2ccc(C)cc2)cc1 (stereo not drawn) | 589 | -20.2% (inactive) | -5.2% (inactive) | 119 | -52.4% (inactive) | 92.4 | 0.012 (inactive) | -3.8e-05 (inactive) | 0.00362 (inactive) | 9.43% (inactive) | 3.49% (inactive) |
| COc1cccc(NC(=O)CSc2nnc(-c3cc(-c4ccccn4)nc4ccccc34)o2)c1 | 578 | -14.5% (inactive) | -14.5% (inactive) | 112 | -102% (inactive) | 141 | -0.57 (inactive) | -2e-06 (inactive) | 0.00553 (inactive) | 1.87% (inactive) | 0.453% (inactive) |
| CCOC(=O)Cn1nc(-c2ccc(Cl)cc2)cc1N | 285 | 15.6% (inactive) | -12% (inactive) | 99.9 | -2.9% (inactive) | 111 | -0.501 (inactive) | -8.2e-05 (inactive) | 0.00497 (inactive) | -5.22% (inactive) | -25.8% (inactive) |
